LYPLA1 counter: blocks human lysophospholipase 1, a PME1 counter-screen. recombinant LYPLA1, FP-Rh probe fluorescence polarization. inhibition, % at 5.9 µM. actives 0.16% (n = 320,000). AID 2174;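 active means inhibition above the mean of all tested compounds plus 3 SD, set per campaign, cut at about 14% in these data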;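 further: inhibitors block serine hydrolase probe labeling of LYPLA1 so polarization falls; 0% = enzyme with DMSO and 100% = wells lacking LYPLA1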
PME-1 inh: PME-1 (human) inhibition | Q9Y570 | recombinant PME-1, FP-Rh probe fluorescence polarization | inhibition, % at 5.9 µM | actives 0.53% (n = 320,000);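 active means inhibition above the campaign mean of all compounds plus 3 SD, cut at about 26% in these data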;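 further: competitive labeling of PME-1 active site by serine hydrolase directed probe; 0% = PME-1 with DMSO and 100% = wells lacking PME-1 enzyme; inhibitors block probe labeling so polarization falls and inhibition rises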
Target sequence (Q9Y570 whole entry, looked up): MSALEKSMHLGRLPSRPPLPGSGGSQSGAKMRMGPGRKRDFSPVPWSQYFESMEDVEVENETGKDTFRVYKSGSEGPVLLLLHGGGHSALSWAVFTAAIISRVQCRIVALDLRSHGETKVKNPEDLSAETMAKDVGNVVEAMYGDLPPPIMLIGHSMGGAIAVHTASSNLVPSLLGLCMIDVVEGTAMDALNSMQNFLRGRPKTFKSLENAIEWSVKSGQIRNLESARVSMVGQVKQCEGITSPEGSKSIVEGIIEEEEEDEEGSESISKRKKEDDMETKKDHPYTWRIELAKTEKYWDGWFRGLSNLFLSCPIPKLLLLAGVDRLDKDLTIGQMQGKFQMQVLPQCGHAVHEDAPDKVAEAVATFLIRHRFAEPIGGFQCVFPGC
PAD4 inh: blocks human protein arginine deiminase 4. recombinant PAD4, RCA probe fluorescence polarization. inhibition, % at 6.36 µM. actives 0.41% (n = 330,000). AID 485272;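 active means percent inhibition above a cutoff equal to the mean of all tested compounds plus 3 SD, cut at about 15% in these data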;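 further: 0% = PAD4 with RCA probe and DMSO and 100% = probe without PAD4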
GSTO1 counter: counter-screen for RBBP9 inhibitors: inhibitors of human GSTO1 | recombinant GSTO1, activity-based probe fluorescence polarization | inhibition, % at 5.96 µM | actives 1.1% (n = 300,000) | AID 1974;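 active means inhibition above the campaign mean inhibition plus 3 SD, cut at about 35% in these data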;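 further: 0% = GSTO1-1 with DMSO and 100% = wells lacking GSTO1-1 enzyme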
Fam108B counter: counter-screen for RBBP9 inhibitors: inhibitors of mouse Fam108B | recombinant Fam108B, FP-Rh probe fluorescence polarization | inhibition, % at 9.51 µM | actives 0.33% (n = 300,000);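 active means inhibition above the screen mean inhibition plus 3 SD, computed separately per campaign, cut at about 18% in these data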;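 further: inhibitors lower polarization as less probe binds the enzyme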
LYPLA2 counter: blocks human lysophospholipase 2, a PME1 counter-screen. inhibition, % at 5.9 µM. recombinant LYPLA2, FP-Rh probe fluorescence polarization. O95372. actives 0.38% (n = 320,000);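 active means inhibition above the screen-wide mean plus 3 SD, limit set per campaign, cut at about 26% in these data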;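 further: 0% = LYPLA2 with DMSO and 100% = wells lacking LYPLA2 enzyme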
Target sequence (O95372 whole entry, looked up): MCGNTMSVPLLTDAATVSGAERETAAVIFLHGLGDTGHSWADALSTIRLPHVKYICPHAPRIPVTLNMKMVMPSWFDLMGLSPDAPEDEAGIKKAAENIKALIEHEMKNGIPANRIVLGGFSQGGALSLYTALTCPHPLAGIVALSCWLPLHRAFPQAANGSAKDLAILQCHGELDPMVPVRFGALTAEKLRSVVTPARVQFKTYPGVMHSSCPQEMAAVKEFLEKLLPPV
Active calls of the source: *; . = no result given. An excerpt weighted towards active compounds, which were near 1.8% of everything screened.

SMILES	LYPLA1 counter	PME-1 inh	PAD4 inh	GSTO1 counter	Fam108B counter	LYPLA2 counter
COc1cc2c(cc1OC)CN(C(=O)c1ccc3[nH]c(C)c(C)c3c1)CC2	1.8	38.0*	-3.4	-4.4	-1.7	1.4
Nc1ccc(N2CCCCCC2)cc1	3.4	16.2	42.7*	77.6*	12.9	9.4
O=C(CCc1ccc(Oc2cc([N+](=O)[O-])cc([N+](=O)[O-])c2)cc1)NC1CCCC1	3.5	25.8	0.8	9.4	5.2	5.3
Nc1c(N=Nc2ccccc2F)c(=O)[nH]n1-c1ccccc1	-0.5	35.7*	6.0	1.7	10.0	0.7
CCc1nnc(SCC(=O)Nc2ccc(NC(C)=O)cc2)n1-n1cccc1	4.4	0.5	0.0	3.5	0.0	8.4
Cc1ccc(C(=O)NC(=C(Cl)Cl)S(=O)(=O)c2ccccc2)cc1	-2.4	0.6	3.2	39.3*	-0.1	-2.7
CCN(c1ccccc1)S(=O)(=O)c1ccc(Cl)c(NC(=O)COC(=O)c2ccc(O)cc2)c1	-16.1	3.2	5.5	-1.7	0.8	-14.4
O=c1[nH]c2ccc(S(=O)(=O)N3CCN(Cc4ccccc4)CC3)cc2[nH]c1=O	-0.9	1.0	-3.4	34.9*	1.1	-0.1
O=C(O)/C(CC(=O)c1ccc(Cl)cc1)=N/Nc1ccc([N+](=O)[O-])cc1[N+](=O)[O-]	0.0	26.5*	-4.8	10.0	12.3	20.4
Nc1ccc(S(=O)(=O)c2cccc(N)c2)cc1	-2.8	-3.4	-0.1	7.1	-0.8	-1.1
COc1ccc(C(=O)N2CCc3cc(OC)c(OC)cc3C2)cc1OC	-0.3	-0.4	-3.6	4.1	1.9	5.4
O=C(N/N=C/c1c(Cl)[nH]c2ccccc12)c1ccc2c(c1)OCCO2	-10.2	28.7*	-2.7	-1.7	4.7	-6.0
CC(C)c1cc(Nc2cccc(O)c2)cc(C(C)C)c1O	-5.0	11.3	4.3	41.7*	14.4	-4.2
CC(C)c1cc(NC(=O)CCl)on1	3.8	-4.6	-0.3	104.3*	-2.0	-5.1
CCC(C)c1ccc(S(=O)(=O)N2CCN(C(=O)COc3ccc4c(C)cc(=O)oc4c3)CC2)cc1 (centres undefined)	-9.6	37.8*	-0.9	-6.3	-9.8	0.5
COc1ccc([C@H]2CC(=O)C=C(c3ccc4c(c3)OCCO4)C2)cc1	2.8	-0.8	-10.7	.	.	13.4
CCNc1ccc(Br)cc(C(=O)/C=C/c2ccc3c(c2)OCO3)c1=O	1.7	6.8	6.5	53.2*	9.3	22.9
COc1ccc(C(CCN(Cc2ccc(OC)c(OC)c2)C(C)=O)c2ccccc2)cc1 (centres undefined)	-1.4	-1.7	-1.6	0.3	3.9	8.1
O=C(CC1CC2CCC1C2)N1CCN(S(=O)(=O)c2ccccc2F)CC1 (centres undefined)	-1.9	2.8	-2.2	.	.	3.7
Fc1cccc2sc(Nc3nc4c(F)cccc4s3)nc12	-6.9	10.8	-6.4	-20.9	4.4	-5.0
COc1ccc(N2CCN(C(=O)CN(c3cccc(OC)c3)S(=O)(=O)c3ccccc3)CC2)cc1	0.3	5.3	-0.9	5.6	-1.8	-4.3
CC(=O)Oc1ccc(C(=O)OCC(=O)c2c(N)n(C)c(=O)n(C)c2=O)cc1OC(C)=O	-0.1	-1.8	3.5	35.3*	-2.5	3.5
N#CCn1c(CCl)nc2ccccc2c1=O	4.0	-2.3	-4.6	48.2*	3.3	4.1
Cc1csc(N/N=C/c2ccc(O)c([N+](=O)[O-])c2)n1	4.4	-0.8	5.1	84.3*	16.6	5.0
CC1CCN(C(=O)CCc2ccc(Oc3cc([N+](=O)[O-])cc([N+](=O)[O-])c3)cc2)CC1	4.2	7.2	-0.7	-4.2	4.4	36.8*
SMILES	LYPLA1 counter	PME-1 inh	PAD4 inh	GSTO1 counter	Fam108B counter	LYPLA2 counter
O=C(COC(=O)c1cccnc1)c1ccc(Cl)c(Cl)c1	-4.2	-6.1	-4.5	36.1*	-3.7	-4.3
O=C(O)/C=C\c1cc2c(cc1[N+](=O)[O-])OCO2	-0.9	-2.2	-1.9	17.9	4.5	2.8
CC(=O)C1=C(c2ccccc2)NC(=O)NC1c1ccc(O)c(O)c1 (centres undefined)	-2.8	-0.7	-4.1	36.9*	1.9	-8.8
Cc1cc(N/N=C/c2ccccc2O)nc(-c2ccccc2O)n1	-19.2	18.6	-7.6	-15.1	19.2*	-11.2
COC(=O)c1ccc(-n2c(C)cc(C(=O)CCl)c2C)cc1	-2.9	1.6	-3.1	87.3*	1.0	5.2
CC(=O)Nc1cccc(Oc2ncccc2[N+](=O)[O-])c1	0.3	-7.9	-5.7	4.7	0.0	3.3
O=C(O)CCCC(=O)N1CCOCCOCCOCCOCC1	-0.7	4.2	-1.2	6.5	-1.0	-9.7
CC(c1ccco1)N(C(=O)c1ccccc1NS(=O)(=O)c1ccc(Cl)c([N+](=O)[O-])c1)c1ccccn1 (centres undefined)	-0.7	-3.7	-2.2	53.8*	1.9	-2.9
CCCCCCC(=O)Nc1nc(C)c(-c2csc(Nc3cc(OC)ccc3OC)n2)s1	-13.3	35.4*	-3.0	6.2	10.7	-2.3
COC(=O)c1c(NC(=O)c2cccnc2)sc(C(=O)N(C)C)c1C	4.8	2.4	2.4	5.1	0.9	-1.6
Cc1c(O)ccc2c(CN3CCN(C/C=C/c4ccccc4)CC3)cc(=O)oc12	11.4	1.9	-1.8	3.1	-4.0	17.3
Cc1ccc(N2C(=O)CS/C2=C(\C(Cl)=C(Cl)Cl)[N+](=O)[O-])cc1	-2.2	6.7	-20.2	53.6*	6.0	-4.3
Cc1cc(C(=O)CCl)c(C)n1-c1cccc(S(=O)(=O)N2CCOCC2)c1	-1.7	-3.3	1.4	94.0*	3.9	0.1
Cc1ccc(S(=O)(=O)c2ccccc2)cc1S	-2.6	-6.5	35.9*	-24.7	-3.0	-8.1
Cc1cc(C)c(S(=O)(=O)/N=C2\C=C(NS(=O)(=O)c3ccccc3)C(=O)c3ccccc32)c(C)c1	-10.6	-15.0	-18.9	60.2*	-3.9	-21.3
CC(C)(C)CC(=O)Nc1ccc(-c2cn3cccnc3n2)cc1	5.0	-2.7	-6.0	-3.6	0.7	1.3
O=C1c2cccc3cccc(c23)C(=O)N1CCN1CCN(CC(O)COc2ccccc2)CC1 (centres undefined)	3.0	2.2	-5.2	-2.4	-3.0	30.8*
COCCN(C(=O)CSc1nnc(-c2ccc(C(C)(C)C)cc2)n1N)c1c(N)n(CC(C)C)c(=O)[nH]c1=O	-3.4	-5.8	-5.4	4.3	-8.0	-3.2
C[C@@H](O)CC(=O)O	2.9	-3.0	-6.4	4.6	1.4	1.4
O=C(NC1CCCC1)C(c1ccc(F)cc1)N(Cc1ccc(F)cc1)C(=O)c1ccn[nH]1 (centres undefined)	1.0	1.5	2.4	-6.8	1.3	8.5
COc1cc(/C=C2\CCC/C(=C\c3ccc(O)c(OC)c3)C2=O)ccc1O	-7.1	26.1*	3.7	8.0	13.5	-5.9
CCOC(=O)Cc1csc(NC(=O)c2sc3nc4cc(C)ccc4cc3c2N)n1	-1.3	45.7*	-4.5	1.8	3.5	0.2
CCc1ccc2[nH]c(O)c(N=NC3=NC(=O)CS3)c2c1	4.8	31.6*	3.0	28.9	17.0	3.0
Cc1cc(=O)oc2cc(OCC(=O)N3CC(C)OC(C)C3)ccc12 (centres undefined)	1.4	-3.3	-4.7	-1.3	4.5	1.6

Compound activity: PubChem, The Scripps Research Institute Molecular Screening Center
